# Test results as given in PubChem BioAssay.
# Calls of active or inactive are those of the source. Unless noted, no rule for the calls is given here.
# Tests used:
# [1] = system: Wnt5a (protein binding on small-molecule microarray); assay: small molecules binding Wnt5a protein – biophysical, small-molecule microarray, 635/667 nm fluorescence, primary screen (AID 1142); conditions: 635 nm fluorescence, higher = more signal;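 also: fluorescence read at 667 nm with signal to noise per printed feature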
# [2] = ATP-based viability of Huh7 replicon cells – cell-based, CellTiter-Glo luminescence, basal, 48 h, cytotoxicity control for HCV replication inhibitor project, primary screen (AID 1143); conditions: higher = more signal, called active from +8 up or from −8 down;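 also: Huh7 hepatoma cells carrying a hepatitis C replication reporter with no stimulus; test concentration not given here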
# [3] = Pseudomonas biofilm growth suppression – PAO1 strain, BacTiter-Glo luminescence, LB-PBS, primary screen (AID 1144); conditions: P. aeruginosa PAO1 biofilm, 12 h, higher = more signal
# [4] = basal CRE-LacZ reporter activity in PC12 – cell-based, unstimulated, primary screen (AID 1145); conditions: no forskolin, luminescence, 4.5 h, higher = more signal, called active from +8 up or from −8 down
# [5] = forskolin-driven CRE-LacZ activity in PC12 – cell-based, CRE-LacZ reporter, forskolin-stimulated, primary screen (AID 1146); conditions: luminescence, 4.5 h, higher = more signal, called active from +8 up or from −8 down;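 also: PC12 cells with 6xCRE LacZ reporter stimulated by forskolin 10 µM; beta-galactosidase reporter signal reflecting CREB driven transcription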
# [6] = target: Streptavidin (Streptomyces avidinii) (UniProt P22629); assay: compounds binding control protein streptavidin – biophysical, small-molecule microarray, 635/667 nm fluorescence, artefact control for SMM compound annotation, primary screen (AID 1147); conditions: higher = more signal;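 also: signal reflects streptavidin binding to arrayed compounds as a control protein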
# [7] = probe aInhba binding on compound microarray – biochemical, small-molecule microarray, 635/667 nm fluorescence, primary screen (AID 1148); conditions: higher = more signal;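 also: score merges 667nm spot fluorescence with signal-to-noise for antibody binding to printed compounds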
# Torsin-1A (Homo sapiens) [8] = target: Torsin-1A (Homo sapiens) (UniProt O14656); assay: TOR1A wild-type binding on microarray – cell lysate, small-molecule microarray, lysate, 635/667 nm, primary screen (AID 1149); conditions: COS7 hTOR1A-WT lysate, 635 nm fluorescence, higher = more signal
# Torsin-1A (Homo sapiens) [9] = target: Torsin-1A (Homo sapiens) (UniProt O14656); assay: torsin A mutant lysate binding on microarrays – cell lysate, small-molecule microarray, COS7 lysate, 635/667 nm fluorescence, primary screen (AID 1150); conditions: COS7 hTOR1A mutant lysate, 635 nm fluorescence, higher = more signal;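 also: score pools 667 nm emission and signal to noise measuring lysate protein binding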
# [10] = system: Sonic hedgehog protein (Shh); assay: Sonic hedgehog microarray binding compounds – biochemical, small-molecule microarray, 635/667 nm fluorescence, primary screen (AID 1151); conditions: 635 nm fluorescence, higher = more signal;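 also: Shh protein binding to compounds spotted on small-molecule microarray slides; score combines spot fluorescence intensity with signal-to-noise across triplicate slides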
# Torsin-1A (Homo sapiens), sequence (O14656 whole entry, looked up): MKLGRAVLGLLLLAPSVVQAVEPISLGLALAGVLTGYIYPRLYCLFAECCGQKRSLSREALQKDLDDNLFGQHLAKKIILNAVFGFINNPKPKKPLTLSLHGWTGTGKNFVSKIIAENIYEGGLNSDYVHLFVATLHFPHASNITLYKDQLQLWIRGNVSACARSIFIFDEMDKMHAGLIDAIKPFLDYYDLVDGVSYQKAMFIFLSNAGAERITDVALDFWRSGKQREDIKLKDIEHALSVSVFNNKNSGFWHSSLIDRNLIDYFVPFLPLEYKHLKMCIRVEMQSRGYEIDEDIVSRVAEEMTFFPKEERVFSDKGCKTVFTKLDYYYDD
# Streptavidin (Streptomyces avidinii), sequence (P22629 whole entry, looked up): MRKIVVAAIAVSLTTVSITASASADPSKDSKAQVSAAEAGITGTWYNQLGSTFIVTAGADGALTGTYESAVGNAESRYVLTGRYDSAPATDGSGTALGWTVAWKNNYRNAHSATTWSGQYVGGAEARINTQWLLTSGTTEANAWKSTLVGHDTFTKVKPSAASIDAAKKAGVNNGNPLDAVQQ
SMILES,composite z-score [1],z-score [2],z-score [3],z-score [4],z-score [5],composite z-score [6],composite z-score [7],composite z-score (Torsin-1A (Homo sapiens) [8]),composite z-score (Torsin-1A (Homo sapiens) [9]),composite z-score [10]
COc1cc2c(cc1OC)CN(C(=O)[C@@H]1[C@H]3C(=O)O[C@H](c4ccccc4)[C@H](c4ccccc4)N3[C@H](c3ccc(O)cc3)[C@@]13C(=O)Nc1ccc(C#CC4(O)CCCCCC4)cc13)CC2,0.382,-0.292 (inactive),-0.37 (inactive),-0.168 (inactive),-0.65 (inactive),1.06,-0.287,0.287,0.787,1.91
CC(C)c1ccc(NN2C(C(O)c3cc(C(F)(F)F)cc(C(F)(F)F)c3)C=CC3C(=O)N(c4ccccc4)C(=O)C32)cc1 (stereo not given),-0.0702,-2.86 (inactive),-1.4 (inactive),-0.322 (inactive),0.849 (inactive),0.759,0.0001,-0.283,0.843,-0.254
CCCCCN1CC=CC23O[C@@H]4/C=C\CCCOC(=O)C4[C@H]2C(=O)N(C(CO)C(C)C)[C@@H]3C1=O (stereo not given in full),0.175,-0.0623 (inactive),-1.6 (inactive),-0.899 (inactive),0.373 (inactive),-0.739,-0.128,-0.731,-0.436,0.976
CCOC(=O)C1=CCC(c2ccc(C)cc2)N(S(=O)(=O)c2ccc(C)cc2)C1 (stereo not given),-0.273,-3.23 (inactive),0.271 (inactive),-0.527 (inactive),-0.34 (inactive),0.841,-0.0645,-0.0669,0.121,-0.396
[N-]=[N+]=NCc1ccccc1C[C@]1(C(=O)NCC(O)CO)N=C(c2ccc(OCCCO)cc2)O[C@H]1c1ccccc1 (stereo not given in full),0.185,-3.58 (inactive),0.55 (inactive),1.87 (inactive),-0.621 (inactive),0.236,0.109,0.381,0.777,-1.52
CC(C)(C)OC(=O)CC[C@@]1(C(=O)NCC(O)CO)N=C(c2ccc(OCCCO)cc2)O[C@@H]1c1ccccc1N=[N+]=[N-] (stereo not given in full),0.849,-0.371 (inactive),-1.18 (inactive),-0.183 (inactive),-0.173 (inactive),1.85,0.289,1.45,1.76,0.146
C=CCN(Cc1ccccc1)C(=O)C(c1cccs1)N(CCOCCO)C(=O)/C=C\C(=O)O (stereo not given),-1.17,-0.247 (inactive),-1.93 (inactive),-1.58 (inactive),-0.949 (inactive),-1.28,-0.34,-3.64,-3.08,-0.933
